{"source": "PubChem BioAssay AID1942", "about": "(Johns Hopkins Ion Channel Center, 2009)", "note": "Among all 2,400 compounds or so, about 580 (24%) were called active. These entries were drawn from the full list. Unmarked numbers belong to inactive results.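 Rule for the calls: active = activity change at or above the mean plus 3 SD of buffer wells without dofetilide, per plate; inactive = the rest.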"}
{"molecular_target": "Potassium voltage-gated channel subfamily KQT member 2 (Rattus norvegicus) (UniProt O88943)", "sequence (O88943 whole entry, looked up)": "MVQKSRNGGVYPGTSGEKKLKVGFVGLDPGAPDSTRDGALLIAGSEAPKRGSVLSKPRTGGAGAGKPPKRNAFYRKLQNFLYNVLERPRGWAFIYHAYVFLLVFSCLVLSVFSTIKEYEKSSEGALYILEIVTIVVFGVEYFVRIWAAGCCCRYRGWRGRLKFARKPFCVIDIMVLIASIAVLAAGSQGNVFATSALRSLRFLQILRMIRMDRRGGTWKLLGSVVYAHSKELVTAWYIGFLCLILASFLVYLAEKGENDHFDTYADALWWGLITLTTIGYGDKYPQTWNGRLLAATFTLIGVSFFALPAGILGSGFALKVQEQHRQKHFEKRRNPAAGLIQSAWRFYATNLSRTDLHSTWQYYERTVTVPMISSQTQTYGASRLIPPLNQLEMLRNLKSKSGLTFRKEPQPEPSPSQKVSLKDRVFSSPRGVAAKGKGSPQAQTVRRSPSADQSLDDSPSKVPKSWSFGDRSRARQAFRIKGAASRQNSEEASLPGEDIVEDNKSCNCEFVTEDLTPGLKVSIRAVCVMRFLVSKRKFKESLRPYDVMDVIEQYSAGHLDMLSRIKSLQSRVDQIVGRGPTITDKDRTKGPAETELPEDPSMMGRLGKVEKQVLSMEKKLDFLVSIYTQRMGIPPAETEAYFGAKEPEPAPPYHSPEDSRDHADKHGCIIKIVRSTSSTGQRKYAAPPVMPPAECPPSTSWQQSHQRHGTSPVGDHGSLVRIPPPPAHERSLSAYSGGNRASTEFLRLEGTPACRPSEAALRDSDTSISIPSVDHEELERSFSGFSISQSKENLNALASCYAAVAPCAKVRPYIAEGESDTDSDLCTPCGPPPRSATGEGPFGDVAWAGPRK", "test": "rat KCNQ2 channel activation by compounds alone, confirmation, counter-screen for hERG block protector project, cell-based, CHO, FluxOR thallium flux (AID 1942);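 note: normalized value minus buffer-control mean plus three SD of buffer wells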", "settings": "CHO-KCNQ2 cells, FluxOR thallium flux fluorescence; at 10 µM; active compounds read high"}
{"smiles": "COCC(=O)Nc1cc(C)cn(Cc2c(F)cccc2Cl)c1=O", "activity change, less the hit threshold": "-15.1%"}
{"smiles": "COCc1cc(C)nc(OCC(=O)N/N=C/c2ccc(-c3cc([N+](=O)[O-])ccc3Cl)o2)c1C#N", "activity change, less the hit threshold": "-8.1%"}
{"smiles": "Fc1ccc(-n2cc(-c3ccccc3)c3c(=S)nc[nH]c32)cc1", "activity change, less the hit threshold": "-9.7%"}
{"smiles": "CC1CCCCC1n1c(=S)[nH]c2ccccc2c1=O", "note": "(stereo unspecified)", "activity change, less the hit threshold": "6.6% (active)"}
{"smiles": "O=C(NN1C(=O)C2C(c3ccccc3)C=CC(c3ccccc3)C2C1=O)c1cccc(Br)c1", "note": "(stereo unspecified)", "activity change, less the hit threshold": "-3.8%"}
{"smiles": "Cc1cc(OCc2ccc(C(=O)Nc3ccc(C(=O)O)cc3)o2)ccc1Cl", "activity change, less the hit threshold": "-15.9%"}
{"smiles": "COc1ccc2nc(NC(=S)NC(=O)c3ccco3)sc2c1", "activity change, less the hit threshold": "27.9% (active)"}
{"smiles": "CC1CCCN(C(=O)COC(=O)c2cc(-c3cccs3)nn2-c2ccccc2)C1", "note": "(stereo unspecified)", "activity change, less the hit threshold": "-25.5%"}
{"smiles": "Cc1ccc2nc(SCC(=O)N3CCCCCC3)nc(=O)n2c1", "activity change, less the hit threshold": "-23.7%"}
{"smiles": "Cc1nc(-c2cc(C#N)c(Sc3ccc(Cl)cc3Cl)nc2C)cs1", "activity change, less the hit threshold": "-16.9%"}
{"smiles": "CCOc1c(OC)ccc2c3c(c(=O)oc12)CCCC3", "activity change, less the hit threshold": "-8.2%"}
{"smiles": "COc1ccc(-n2c(SCC#N)nnc2-c2cccnc2)cc1", "activity change, less the hit threshold": "-24.2%"}
{"smiles": "COc1ccc(CCNC(=O)CSc2ccc3nnc(CCNC(=O)c4ccccc4)n3n2)cc1OC", "activity change, less the hit threshold": "-18.6%"}
{"smiles": "COc1ccc(NC(=O)COC(=O)c2c(C)noc2C)c(OC)c1", "activity change, less the hit threshold": "-8.1%"}
{"smiles": "O=C(NC(=S)N1CCCC1)c1ccc(Cl)cc1", "activity change, less the hit threshold": "4.3% (active)"}
{"smiles": "COc1ccc(S(=O)(=O)Nc2ccc(Cl)cn2)c(C)c1C", "activity change, less the hit threshold": "-12.1%"}
{"smiles": "CC1CCCCC1NC(=S)NC(=O)c1sc2ccccc2c1Cl", "note": "(stereo unspecified)", "activity change, less the hit threshold": "-10%"}
{"smiles": "CCCn1c(=S)[nH]c2sc3c(c2c1=O)CCCC3", "activity change, less the hit threshold": "72% (active)"}
{"smiles": "O=C1CCCN1C(=O)COc1ccccc1[N+](=O)[O-]", "activity change, less the hit threshold": "-15.5%"}
{"smiles": "Cc1cc(Cl)c(S(=O)(=O)N2CCSCC2)cc1OCC(=O)NC1CCCCC1", "activity change, less the hit threshold": "57.4% (active)"}
{"smiles": "CC(C)[C@H](NC(=O)c1ccco1)C(=O)OCC(=O)Nc1cccc(F)c1", "activity change, less the hit threshold": "-22%"}
{"smiles": "O=C(O)CCCCn1c(SCc2ccccc2Cl)nc2ccsc2c1=O", "activity change, less the hit threshold": "-5.9%"}
{"smiles": "CCCCCCCc1c(O)nc(SCC(=O)O)[nH]c1=O", "activity change, less the hit threshold": "-8.4%"}
{"smiles": "Cc1ccc(CNC(=O)CN(C(=O)C2(C)CC(=O)N=C3C=CC=CN32)c2ccccc2F)cc1", "note": "(stereo unspecified)", "activity change, less the hit threshold": "-10.9%"}
{"smiles": "CN(C)Cc1c(C(=O)N/N=C/c2ccccc2OCc2c(F)cccc2Cl)nnn1-c1nonc1N", "activity change, less the hit threshold": "-28.3%"}
{"smiles": "Cc1cc(C(=O)N/N=C/c2ccc(O)c([N+](=O)[O-])c2)n[nH]1", "activity change, less the hit threshold": "-19.6%"}
{"smiles": "O=c1c2ccc(Cl)cc2nc(-c2ccc([N+](=O)[O-])cc2)n1O", "activity change, less the hit threshold": "26.8% (active)"}
{"smiles": "Cc1ccc2nsnc2c1S(=O)(=O)Nc1cccc2nsnc12", "activity change, less the hit threshold": "3.5% (active)"}
{"smiles": "Cc1nn(C)cc1C(=O)Nc1ccc2c(c1)OCCO2", "activity change, less the hit threshold": "-19.7%"}
{"smiles": "Cc1c(C(=O)NNC(=O)c2ccncc2)oc2ccc(Br)cc12", "activity change, less the hit threshold": "-16.1%"}
{"smiles": "Cc1ccsc1/C=C1/SC(=O)N(CC(=O)N2CCCC2)C1=O", "activity change, less the hit threshold": "-18.9%"}
{"smiles": "Cc1ccc(C(C)NC(=O)c2ccc3c(c2)OCO3)cc1C", "note": "(stereo unspecified)", "activity change, less the hit threshold": "27.1% (active)"}
{"smiles": "Cc1cccc(N2C(=O)C(O)=C(C(=O)c3cccs3)C2c2cccc(Oc3ccccc3)c2)n1", "note": "(stereo unspecified)", "activity change, less the hit threshold": "-18.2%"}
{"smiles": "O=C1c2cccc3cccc(c23)C(=O)C1(O)O", "activity change, less the hit threshold": "-5.4%"}
{"smiles": "CCc1ccccc1NC(=O)CC1CS(=O)(=O)CC1CC(=O)Nc1ccccc1CC", "note": "(stereo unspecified)", "activity change, less the hit threshold": "-17%"}
{"smiles": "Cc1nn(Cc2ccccc2)c2c1C(c1cccnc1)C(C#N)=C(N)O2", "note": "(stereo unspecified)", "activity change, less the hit threshold": "-10.8%"}
{"smiles": "Cc1ccc(OCC(=O)NC(=S)Nc2ccc(Br)cn2)cc1C", "activity change, less the hit threshold": "-11.2%"}
{"smiles": "O=C(Nc1nc2c(Br)cc(Br)cc2c(=O)s1)C1CCC1", "activity change, less the hit threshold": "9.5% (active)"}
{"smiles": "CCOc1cc(C(=O)NC)cc(OCC)c1OCC", "activity change, less the hit threshold": "-15.9%"}
{"smiles": "O=C(CN1CCN(c2ccccc2O)CC1)NC(=O)NCc1ccco1", "activity change, less the hit threshold": "-18.7%"}
{"smiles": "CN(C)/C(=N\\S(=O)(=O)c1ccccc1)c1ccc(F)cc1", "activity change, less the hit threshold": "-9.6%"}
{"smiles": "CCOc1ccc2nc(/N=C/c3c(C)[nH]n(-c4ccccc4)c3=O)sc2c1", "activity change, less the hit threshold": "109% (active)"}
{"smiles": "CC(C)C1Cc2c(sc3[nH]c(=S)n(Cc4ccccc4)c(=O)c23)CO1", "note": "(stereo unspecified)", "activity change, less the hit threshold": "19.3% (active)"}
{"smiles": "CCOC(=S)NC(=O)c1sc2ccccc2c1Cl", "activity change, less the hit threshold": "51.3% (active)"}
{"smiles": "O=C(NCCCN1CCCC1=O)c1ccc(OC(F)(F)F)cc1", "activity change, less the hit threshold": "-19.5%"}
{"smiles": "CCCCOc1ccc(CC(=O)NCC(=O)O)cc1", "activity change, less the hit threshold": "-16.8%"}
{"smiles": "CCOC(=O)c1c(-c2ccc(C)o2)csc1NC(=S)NC(=O)N(C)C", "activity change, less the hit threshold": "24.3% (active)"}
{"smiles": "Cc1cc(C)c(-c2cc(NC(=O)COC(=O)c3ccc(NC(=O)CC#N)cc3)n(-c3ccccc3)n2)cc1C", "activity change, less the hit threshold": "-22.1%"}
{"smiles": "O=C(CCN1C(=O)/C(=C/c2cccs2)SC1=S)Nc1cccc(C(=O)O)c1", "activity change, less the hit threshold": "-22.7%"}
{"smiles": "CCn1c(=O)c(-[n+]2ccccc2)c(O)c2ccccc21", "activity change, less the hit threshold": "-27.1%"}
{"smiles": "CCCSc1cc(NCCOC(C)=O)c([N+](=O)[O-])c2nonc12", "activity change, less the hit threshold": "-13.1%"}
